Experimental findings from PubChem BioAssay (NCATS) are described below.

SMILES strings stand for the structures. Values joined by “and” are separate entries in the source; they are usually repeats but may differ in a detail not shown here. Equal values may be shown once. Results filed as inconclusive are left out. Active and inactive are the calls of the source. The call rests on the fitted dose curve.

The nature of assay [1]: Primary qHTS to identify inhibitors of SARS-CoV-2 cell entry (AID 1645846). Further: nearly all actives have a fitted effect of over 45% in size. The following applies: activity change, negative = inhibition: at 57.1 µM (top of the series) unless noted. A digest of the protocol:
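Entry measured by luciferase signal 48 h after adding SARS-CoV-2-S pseudotyped MLV particles to HEK293-ACE2 cells preincubated 1 h with compounds. Normalisation: bald particles and spike particles.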
For orientation: qHTS replaces the single test concentration by a dilution series.

Assay [2] can be described thus: VSVG counterscreen qHTS to identify inhibitors of SARS-CoV-2 cell entry (AID 1645847). Further: nearly all actives have a fitted effect of over 65% in size. The essentials: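 Luminescence read after 48 h infection at 37 C with VSV-G-pseudotyped MLV particles, following 1 h compound exposure of Expi293F cells stably expressing human ACE2; scaled between bald particle and VSV-G particle wells.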
Potency means the concentration at half of the fitted maximal effect.

Regarding `CN(C)CC/C=C1\c2ccccc2Sc2ccc(Cl)cc21`, the Potency in assay [1] is 20 µM (active).

Consider `O=c1c(-c2ccccc2)c1-c1ccccc1`, for which the Potency in assay [1] is 31.6 µM (active). As for `Oc1ccc(Cl)cc1Cc1cc(Cl)ccc1O`, the Potency in assay [2] is 3.83 µM (active). For the molecule `NCCc1ccc(O)c(O)c1`, the activity change, negative = inhibition in assay [1] is -18% and -6.68%.

As for `CCCCCC(=O)O[C@]1(C(C)=O)CC[C@H]2[C@@H]3CCC4=CC(=O)CC[C@]4(C)[C@H]3CC[C@@]21C`, the Potency in assay [2] was 24.1 µM (active). As for `CN1CCN(c2cc3c(cc2F)c(=O)c(C(=O)O)cn3-c2ccc(F)cc2)CC1`, in assay [1], the Potency result was “inactive”. Consider `COC(=O)C1=C(C)NC(C)=C(C(=O)OCCN2CCN(C(c3ccccc3)c3ccccc3)CC2)C1c1cccc([N+](=O)[O-])c1` (centres undefined), for which the Potency in assay [1] is 17.8 µM (active). As for `C/C(=C(\CCOP(=O)(O)O)SC(=O)c1ccccc1)N(C=O)Cc1cnc(C)nc1N`, in assay [1], the outcome was “inactive [at 5.25 µM]”. As to `O=C(NOCC1CC1)c1ccc(F)c(F)c1Nc1ccc(I)cc1Cl`, the Potency in assay [1] was 31.6 µM (active). `OC(CCCN1CCCCC1)(c1ccccc1)c1ccccc1`: in assay [1], the activity change, negative = inhibition is -24.7%.

Consider `COC(=O)C1=C(C)NC(C)=C(C(=O)OC(C)(C)CN(C)CCC(c2ccccc2)c2ccccc2)C1c1cccc([N+](=O)[O-])c1` (centres undefined), for which, in assay [2], the Potency was 21.5 µM (active). Take `Cc1cc(=O)oc2cc(O)ccc12`: in assay [1], the Potency entry was “inactive” and the activity change, negative = inhibition is -8.91%.

With `C[C@]12CCC(=O)C=C1[C@@H]1C[C@@H]1[C@H]1[C@@H]3[C@@H]4C[C@@H]4[C@@]4(CCC(=O)O4)[C@@]3(C)CC[C@@H]12`, the activity change, negative = inhibition in assay [1] is 0.82% and 2.72%. Consider `Oc1c(Cl)cc(Cl)cc1Sc1cc(Cl)cc(Cl)c1O`, for which the Potency in assay [1] was 20 µM (active); in assay [2], 4.82 µM (active). Consider `Clc1ccc(C(Cn2ccnc2)OCc2c(Cl)cccc2Cl)c(Cl)c1` (centres undefined), for which the Potency in assay [1] was 31.6 µM (active). `CCCCc1ccc2nc(NC(=O)OC)[nH]c2c1`: the activity change, negative = inhibition in assay [1] was -63.3%. Take `CC1(C)[C@@H](OC(=O)CCC(=O)O)CC[C@]2(C)[C@H]3C(=O)C=C4[C@@H]5C[C@@](C)(C(=O)O)CC[C@]5(C)CC[C@@]4(C)[C@]3(C)CC[C@@H]12`: the Potency entry in assay [1] is “inactive”.

Take `COc1ccccc1OC(=O)Oc1ccccc1OC`: the Potency result in assay [1] was “inactive”. On the same count and under the same terms, for `CC1=C(C)C(=O)C(C(CCCCCC(=O)O)c2ccccc2)=C(C)C1=O` (centres undefined) the value was “inactive”. On the same count and under the same terms, for `CCCCOc1ccc(OCCCN2CCOCC2)cc1` the value was “inactive”; for `CN(C)c1ccc(C(=C2C=CC(=[N+](C)C)C=C2)c2ccccc2)cc1`, 4.47 µM (active). With `Cc1cc(C(C)(C)C)c(O)c(C)c1CC1=NCCN1`, in assay [1], the Potency entry is “inactive” and the activity change, negative = inhibition is -17.1%.

`CCCOc1ccc(C(=O)OCCN(CC)CC)cc1N`: the activity change, negative = inhibition in assay [1] was 2.8% and -24.9%. In the case of `O=C(Oc1cccc2cccnc12)c1ccccc1`, the Potency in assay [1] was 8.91 µM (active). On the same count and under the same terms, to `CCCCCN=C(N)N/N=C/c1c[nH]c2ccc(OC)cc12` belongs 22.4 µM (active). Regarding `C[C@@H]1CCC[C@H](C)N1CCCC(O)(c1ccccc1)c1ccccn1` (some centres undefined), the activity change, negative = inhibition in assay [1] was -1.1%.
